A selection: hits, their analogues and other compounds. The true share with any hit is near 4%.
RecA splice inh: inhibitors of M. tuberculosis RecA intein splicing; cell-free RecA intein splicing, fluorescence; inhibition, % (test concentration not listed); AID 2221; actives 0.75% (n = 290,000); in the data active means inhibition above about 30%; inconclusive means no clear call, values can overlap the other calls;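 further: 0% = vehicle wells and 100% = reference inhibitor control wells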
Mtb betalactam: beta-lactam sensitization of Mtb H37Rv; M. tuberculosis H37Rv growth with meropenem, percent inhibition; inhibition, % at 25 µM; actives 0.27% (n = 330,000); AID 434955; call rule not given here;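 further: growth measured after seven days incubation then overnight dye step; 0% = bacteria only wells and 100% = bacteria with antibiotic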
GDH-TPI counter: counter-screen for M. tuberculosis FBA inhibitors: GDH-TPI coupled enzymes; actives 1.2% (n = 360,000); GDH-TPI coupled enzyme counterscreen, NADH absorbance; AID 588335; inhibition, % at 4.8 µM; in the data active means inhibition above about 30%;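 further: 0% = DMSO wells and 100% = wells lacking the enzyme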
Mtb UGM inh: inhibitors of M. tuberculosis UDP-galactopyranose mutase; inhibition, % at 10 µM; purified UGM, fluorescence polarization probe displacement; P9WIQ1; actives 0.06% (n = 320,000); in the data active means inhibition above about 10%, passing the limit was not always enough; inconclusive means no clear call, values can overlap the other calls
Mtb FBA inh: inhibitors of M. tuberculosis fructose-bisphosphate aldolase | purified M. tuberculosis FBA, fluorescence read-out | actives 2.3% (n = 360,000) | inhibition, % at 1 µM | AID 588726; in the data active means inhibition above about 27%;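 further: 0% = vehicle and 100% = reference inhibitor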
Rv3671c protease: inhibits the M. tuberculosis serine protease Rv3671c | inhibition, % at 5.96 µM | actives 0.048% (n = 320,000); in the data active means inhibition above about 38%;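 further: extracellular domain of Rv3671c used as enzyme; 0% = enzyme with DMSO and 100% = no enzyme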
* hit, by the source's call; ? = inconclusive; . = not tested or not shown; + = active, no number.

SMILES | RecA splice inh | Mtb betalactam | GDH-TPI counter | Mtb UGM inh | Mtb FBA inh | Rv3671c protease
O=C(NNS(=O)(=O)c1ccccc1[N+](=O)[O-])c1cc2ccccc2cc1O | -18.1 | -2.1 | -2.7 | 3.6 | 0.4 | -2.7
CC[n+]1c(/C=C(\C)OC)sc2ccccc21 | . | . | 23.6 | . | 1.1 | .
Cc1ccc(/C=C(\C#N)C(=O)NC(C)c2ccccc2)o1 (stereo unspecified) | 2.0 | -2.4 | 33.0* | -0.2 | 0.6 | -1.9
CCn1nc(-c2ccccc2)nc2c(=O)n(C)c(=O)nc1-2 | 94.5* | 98.5 | 3.8 | 7.0 | -14.0 | -176.7
O=C(N/N=C/c1ccc2c(c1)OCO2)c1ccc2ccccc2n1 | -0.1 | 59.7 | 32.2* | -1.0 | 0.1 | 1.1
COC(=O)C1=CN(c2ccc(OC)cc2)C=C(C(=O)OC)C1c1cc(OC)c(OC)cc1OC | -15.6 | -7.1 | 4.7 | 0.6 | 3.6 | -2.4
C=CCn1c(=NC(=O)c2cccc(N3C(=O)CCC3=O)c2)sc2cccc(OC)c21 | -0.8 | -5.3 | 41.6* | -1.0 | 3.1 | -10.6
COCCCNC(=O)c1c(N)n(/N=C/c2cccs2)c2nc3ccccc3nc12 | -44.7 | 27.0 | 0.0 | -2.0 | -0.6 | -3.4
O=C(Nc1ccc2nc(-c3cccs3)[nH]c2c1)c1ccco1 | 5.0 | -12.7 | 36.0* | -0.6 | 9.3 | 3.4
Cc1ccccc1NC1=C(Cl)C(=O)OC1OC(=O)c1ccco1 (stereo unspecified) | 43.4* | 0.5 | 0.8 | -1.6 | -0.6 | 2.5
CC(=O)Nc1c(OC(C)=O)ccc2c(C)cc(=O)oc12 | -85.2 | 9.3 | 12.4 | -1.4 | + | 4.6
COCCn1c(-c2ccc(OC)cc2)c(-c2ccc(OC)cc2)oc1=O | 1.1 | 8.7 | -2.6 | 4.4 | 131.1* | -5.2
Cc1ccc(S(=O)(=O)c2cc3ccccc3oc2=O)cc1 | -1.9 | 2.9 | 18.9 | -1.2 | 2.6 | 0.6
Cc1cc(C)c(C(=O)COC(=O)c2cccc(S(=O)(=O)N3CCOCC3)c2)cc1C | . | . | 4.4 | . | 3.8 | .
C=Cc1ccc(Cn2c(=O)n(C)c(=O)c3sccc32)cc1 | -0.4 | -14.7 | 15.4 | -1.7 | 1.5 | 0.3
Cc1cc(=O)oc2cc(OC(=O)CCCCCN3C(=O)c4ccccc4C3=O)ccc12 | 0.3 | 69.2 | 9.6 | 3.8 | 152.9* | -5.6
C/C(=N\NC(=O)c1ccc(NS(=O)(=O)c2cccs2)cc1)c1ccncc1 | -0.9 | 3.3 | 31.7* | 1.3 | 0.5 | -0.8
CC(C)OCCCNC(=O)c1c(N)n(Cc2cccs2)c2nc3ccccc3nc12 | -34.0 | 12.6 | 12.9 | 0.6 | 34.4* | -176.8
COc1cccc(-c2c(C(=O)N/N=C/c3sccc3C)nnn2-c2nonc2N)c1 | 1.1 | 5.2 | 34.8* | -1.3 | -0.7 | 4.3
Cc1cc(=O)oc2cc(NC(=O)c3ccccc3C(=O)O)ccc12 | 0.1 | 1.4 | 19.0 | 5.8 | + | -5.2
CC(=O)COc1ccc2cc(-c3ccccc3)c(=O)oc2c1 | -4.5 | -1.7 | 40.1* | 0.7 | + | 7.2
COc1ccc(C#Cc2cnc3c(c2)C(=O)N([C@H](C)CO)C[C@@H](C)[C@H](CN(C)C(=O)CN(C)C)O3)cc1 | . | . | 14.4 | . | 6.7 | .
Cc1ccc(-n2c(-c3cccs3)nc3ccccc3c2=O)cc1 | -2.8 | 20.0 | 21.9 | 1.2 | 0.9 | -1.5
Cc1ccccc1OCC(=O)Nc1nnc(-c2ccncc2)s1 | 0.2 | 15.6 | 33.3* | 1.2 | 18.4 | 4.4
C=CCN(C(=O)c1csnn1)C(C(=O)NCc1ccc(F)cc1)c1sccc1C (stereo unspecified) | 0.2 | 1.8 | 1.5 | 2.3 | 4.8 | 3.5
SMILES | RecA splice inh | Mtb betalactam | GDH-TPI counter | Mtb UGM inh | Mtb FBA inh | Rv3671c protease
CCOC(=O)c1nc(Nc2ccc(C(=O)O)cc2)c2ccccc2n1 | 3.0 | -8.0 | 31.3* | -2.1 | -3.7 | 7.1
O=C(Nc1ccccc1)c1nnsc1S(=O)c1ccc(Cl)cc1 (stereo unspecified) | 35.4* | 100.4 | 7.9 | 2.4 | -0.9 | -8.1
CN(/N=C/c1cccs1)c1cc(=O)n(C)c(=O)[nH]1 | 5.3 | -4.2 | 47.8* | -1.2 | -4.5 | -8.8
CCN(CC)C(=O)CSc1nnc2c3ccccc3n(C)c2n1 | -0.7 | -1.4 | 10.0 | 1.7 | -0.5 | -6.7
N#Cc1c(C(F)(F)F)cc(-c2ccccc2Cl)[nH]c1=O | 1.1 | -2.8 | 10.1 | 1.1 | 145.4* | -6.0
Cc1ccc(Cc2c(-c3ccc(Cl)cc3)nc3c(Cl)cc(C(F)(F)F)cn23)cc1 | . | . | . | . | 2.9 | .
O=C1Cc2cc(NS(=O)(=O)c3ccc([N+](=O)[O-])cc3)cc3c2N1CCC3 | 23.0 | -17.6 | -0.3 | 0.3 | 0.3 | 3.0
COc1ccc(/C=N\Nc2ccccn2)c(OC)c1 | -1.4 | -9.2 | 36.3* | -0.7 | -0.7 | .
